# Test results published in PubChem BioAssay (NCI).
# Where “and” joins values, the source holds several entries; their conditions need not be identical. Equal values may be shown once. About 83,000 compounds went through this panel and 20% of them were active in at least one assay; those are over-represented in the sample as a whole.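 Note: values are percent growth. 100 is the growth of untreated cells, values between 100 and 0 indicate rising inhibition; between -100 and 0 indicates cell death.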 Calls of active or inactive are those of the source. How the source made its calls: active means growth percent below 10; inactive means the rest.
# Test system: MDA-MB-468 breast
# Test: NCI-60 one-dose screen, 48 h (100 = growth as untreated, 0 = no growth, -100 = all killed)
# Details: 10 µM unless noted
row,SMILES,growth
1,CS(=O)(=O)OC1CC(n2ccc(=O)[nH]c2=O)OC1COC(c1ccccc1)(c1ccccc1)c1ccccc1 (stereo not given),110% (inactive)
2,C1=C2CNCC3=Cc4ccc5ccccc5c4OC23Oc2c1ccc1ccccc21,50.4% (inactive)
3,CCC1=C(c2ccc(OC)cc2)C(C)Oc2cc(OC(C)=O)ccc21 (stereo not given),-14.1% (active)
4,CN1CCN(Cc2ccc(NC(=O)c3nc4ccc5[nH]ncc5c4c4c3CCCC4)cc2C(F)(F)F)CC1,-92.9% (active)
5,COc1ccc(N(C)c2nc(Cl)nc3ccn(C)c23)cc1,49.9% (inactive)
6,COc1ccc(C2=C/C(=C\c3ccc(Cl)cc3)C(=O)NN2C(=S)NN)cc1,82.7% (inactive)
7,COc1ccc(C2=NC(=O)NC2c2ccc(OC)cc2)cc1 (stereo not given),43.9% (inactive)
8,C=C1C(=O)O[C@H]2[C@H]1CC/C(COC(=O)CSCCSCC(=O)OC/C1=C/CC[C@@]3(C)O[C@H]3[C@H]3OC(=O)C(=C)[C@@H]3CC1)=C\CC[C@@]1(C)O[C@@H]21,-44.7% (active)
9,COc1c(N2CC3CCCNC3C2)c(F)cc2c(=O)c(C(=O)N/N=C/c3ccc(Br)cc3)cn(C3CC3)c12 (stereo not given),97% (inactive)
10,COc1cccc(C2(C)Nc3ccccc3-c3nc4ccccc4n32)c1 (stereo not given),109% (inactive)
11,CCOc1nc(-c2ccccc2)cc2c(O)c(C(=O)NN)[nH]c(=O)c12,110% (inactive)
12,C=C1C(=O)O[C@H]2[C@H]1CC/C(COC(=O)c1cc3cc(F)ccc3[nH]1)=C\CC[C@@]1(C)O[C@@H]21,-63.2% (active)
13,Cc1ccc(S(=O)(=O)Oc2ccc(NC(=O)c3ccc(Cl)cc3)cc2)cc1,95.2% (inactive)
14,CC1(C)CC[C@]2(C(N)=O)CC[C@]3(C)C(=CC[C@@H]4[C@@]5(C)C/C(=C/c6ccncc6)C(=O)C(C)(C)[C@@H]5CC[C@]43C)[C@@H]2C1,-25.2% [100 µM] (active)
15,C[C@@H](C[C@H](CCO)c1ccccc1)c1ccc2ccccc2c1,-54.1% (active)
16,O=C(/C(=C/c1ccc([N+](=O)[O-])cc1)SCc1ccc(F)cc1)c1ccc(F)cc1,83.7% (inactive)
17,Cc1[nH]c(C(=O)Nc2ccccc2OCc2cccc(C(=O)NCCN)c2)cc1Cl,34.3% (inactive)
18,COc1ccc2c(c1)C(=O)/C(=C/c1ccc([N+](=O)[O-])s1)O2,-22.9% (active)
19,CCN(CC)CCOc1ccc(/C=N/Nc2nc3c([nH]2)c(=O)n(C)c(=O)n3C)cc1,102% (inactive) and 121% (inactive)
20,Cc1ccc(NC(=O)N[C@@H](Cc2cc(F)cc(F)c2)C(=O)N[C@@H]2C(=O)N3CCC[C@H]3C(=O)N3CCOC[C@H]3C(=O)N[C@@H](C)C(=O)N3C[C@H](C)C[C@H]3C(=O)O[C@H]2C)cc1,5.17% (active)

row,SMILES,growth
1,COc1ccc(N2CCN(c3nc(-c4cc(OC)c(OC)c(OC)c4)nc4ccccc34)CC2)cc1,76.2% (inactive)
2,N#CCCN(CCO)c1ccccc1,97.3% (inactive)
3,O=C1NC(=C(Cl)Cl)/C(=N/S(=O)(=O)N2CCCCC2)N1,-38% (active)
4,O=[N+]([O-])c1ccc(N=Nc2ccc(O)c3ccccc23)cc1,26.7% (inactive)
5,CN1CCN(c2ccc(Nc3nc(NCCCNS(=O)(=O)c4cccc(F)c4)c4sccc4n3)cc2)CC1,-5.96% (active)
6,COc1cc(OC)cc(C(=O)Nc2cc(-c3cccnc3)nc(NCCCN3CCOCC3)n2)c1,83.2% (inactive)
7,Cc1cc(O)c(C(C)C)cc1N=O,62.6% (inactive) and 104% (inactive)
8,COc1cnc2c(c1)C(=O)c1c-2n(CCCN2CCC(N)CC2)c(=O)c2cc([N+](=O)[O-])ccc12,74% (inactive)
9,NC1=NN(O)C2=CC([N+](=O)[O-])C=CC2=N1 (stereo not given),107% (inactive)
10,Cc1ccc(N=C=C(c2ccccc2)c2ccccc2)cc1,69.1% (inactive)
11,CC(=O)OC1/C=C\CC/C=C\C1 (stereo not given),109% (inactive)
12,O=C(Nc1ccc2c(c1)OCCO2)C(=O)c1c[nH]c2ccccc12,-0.365% (active)
13,COc1ccc(/C=C2\CCCC3=C2NC(C)=NC3c2ccc(OC)c(OC)c2)cc1OC (stereo not given),-10.3% (active)
14,COc1ccc2cc(-c3cc(OC)c(OC)c(OC)c3)c(=O)oc2c1,46.5% (inactive)
15,C/C(=N/NC(N)=O)c1ccco1,110% (inactive)
16,CCOC(=O)C(C)C(C)(O)c1ccccc1 (stereo not given),96.3% (inactive)
17,COc1ccc2c(CCc3ccc(Cl)cc3)c3[n+](cc2c1OC)CCc1cc2c(cc1-3)OCO2,-11.7% (active)
18,Nc1ncnc2c1c(-c1ccc(Oc3ccccc3)cc1)nn2CC1SSCC1O (stereo not given),-24.8% (active)
19,CCN1CCN(CCNc2nccc(-c3c(-c4ccc(F)c(OC)c4)nc4sccn34)n2)S1(=O)=O,80.1% (inactive)
20,COc1ccc2c(c1)CCc1c-2n[nH]c1-c1[nH]nc2c1CCc1cc(OC)ccc1-2,-6.6% (active)
